Consider 55 molecules from PubChem BioAssay AID2685 (National Center for Advancing Translational Sciences (NCATS), 2010).

Molecules are shown by their SMILES. The campaign covered roughly 320,000 compounds. About 2,100 (0.66%) were called active. About 53% were inconclusive and are not listed. Calls follow the shape of the dose curve; as a rule, active = well fitted inhibition curve with a large enough effect in the signal ratio, with a control signal flat (not every such curve was filed as active); inconclusive = small, poorly fitted or top-dose-only effect, or effect the other way, or a change in a side signal; inactive = flat fitted curve, though single readings scatter; the % refers to the signal ratio. The entries come from a sample that favours actives as a whole.
Potency is read from the fitted curve at half-maximal effect.

The experiment in a line: qHTS Assay for Lipid Storage Modulators in Drosophila S3 Cells.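 As to cell number change: cells counted by Cell Tracker Red CMTPX staining in the red channel.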 As to lipid storage change, negative = inhibition: % is scaled to controls: 0 for no effect and ±100 for the full control effect. The settings on record: BODIPY lipid droplet fluorescence, 18-24 h, cells fed with added oleic acid; cell number change: measured here: cell count max response; series mostly up to 46.1 µM; lipid storage change, negative = inhibition: at the top concentration. A digest of the protocol:
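Laser-scanning cytometry quantifies lipid droplet accumulation (500–530 nm total intensity; droplet/cell object ratio) in oleic acid-fed (400 uM added) Drosophila S3 cells treated with a concentration series. 20 uM Triacsin C defined 100% inhibition.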
For orientation: qHTS replaces the single test concentration by a dilution series.
For `Cc1ccc(C(C)C)c(OCC(=O)NNC(=O)C(C(C)C)N2C(=O)c3ccccc3C2=O)c1` (configuration not stated), the Potency is 16.4 µM (active) and the cell number change is -20.9%.

On to `O=C(OCC(=O)N1CCCC1)c1cc(Cl)ccc1Cl`, for which the “lipid storage change, negative = inhibition” value was 5.2% (inactive) and the cell number change is 4.05%.

Take `O=C1N/C(=N/O)S/C1=C/c1cccnc1`: the “lipid storage change, negative = inhibition” value was -2.62% (inactive) and the cell number change was 16%.

With `O=C1CCN(Cc2ccccc2)CCN1CCO`, the “lipid storage change, negative = inhibition” value is -5.28% (inactive) and the cell number change turned out to be 13.2%.

As for `COc1ccc(Cl)cc1NS(=O)(=O)c1cccc(C(=O)NCC(c2ccco2)N(C)C)c1` (configuration not stated), the outcome was “inactive [at 0.369 µM]”. Take `O=C(O)CCCc1ccc2ccc3cccc4ccc1c2c34`: the “lipid storage change, negative = inhibition” value is 7.63% (inactive) and the cell number change is 11.3%. On the same counts, the results for `CCOC(=O)C1=C(C)Nc2ccccc2N=C1NC(=O)/C=C/c1ccc(OC)cc1OC` are 10.8% (inactive) and 0.577%. On the same counts, the results for `Cc1c(C(=O)OCC(=O)NCc2ccco2)oc2ccccc12` are 6.66% (inactive) and -15.4%. For `CCCCC(=O)NC(c1ccccc1OC)c1ccc2cccnc2c1O` (configuration not stated), the “lipid storage change, negative = inhibition” value is -21.7% (inactive) and the cell number change is -24%. In the same order, the values of `Nc1[nH]ncc1C(=O)Nc1cccc(C(F)(F)F)c1` are 13.4% (inactive) and -8.81%. In the same order, the values of `O=C(Nc1ccccn1)c1cc(-n2cnnc2)ccc1Cl` are 1.83% (inactive) and -4.08%. Regarding `CCC1CN(C(=O)N2CCC(C(=O)NCc3ccccc3C)CC2)c2ccccc2O1` (configuration not stated), the Potency is 3.66 µM (active) and the cell number change is -0.59%.

Regarding `CC1(c2ccccc2Cl)NC(=O)N(CC(=O)NCCC2=CCCCC2)C1=O` (configuration not stated), the result was inactive. `COc1cc(NC(=O)Cc2ccccc2)ccc1NC(=O)c1ccccc1`: the Potency is 23.1 µM (active) and the cell number change is 5.29%.

With `O=C(NCCOc1ccccc1)c1cc([N+](=O)[O-])ccc1N1CCOCC1`, the “lipid storage change, negative = inhibition” value is 1.04% (inactive) and the cell number change is -1.71%. For the molecule `Cc1oc(-c2ccoc2)nc1CN(Cc1ccccc1)CC1CC1`, the “lipid storage change, negative = inhibition” value is 0.435% (inactive) and the cell number change stood at 1.56%.

As for `O=C(N/C(=C/c1ccccc1)C(=O)N1CCCCCC1)c1ccccc1`, the “lipid storage change, negative = inhibition” value was 0.572% (inactive) and the cell number change is 10.3%. In the same order, the values of `N#C/C(=N\Nc1ccc(F)cc1)C(=N)N1CCCCCC1` are -5.17% (inactive) and 0.927%. On the same counts, the results for `CC1=C(C(=O)N2CCc3ccccc32)C2(CCC(C)CC2)OC1=O` (configuration not stated) are -2.81% (inactive) and -7.54%. On to `CC(C)Cc1nnc(NC(=O)C2CCN(C(=O)c3ccc(F)cc3)CC2)s1`, for which the outcome was inactive. For `CC(=O)Nc1ccc(S(=O)(=O)NC2CC2)cc1`, the “lipid storage change, negative = inhibition” value is 11% (inactive) and the cell number change is -7.3%. On to `Cc1ccc(NC(=O)COC(=O)CSC(=S)N2CCOCC2)cc1C`, for which the “lipid storage change, negative = inhibition” value was 5.57% (inactive) and the cell number change is 1.5%. As for `CCCOc1ccc(CCC(=O)O)cc1`, the “lipid storage change, negative = inhibition” value is 4.14% (inactive) and the cell number change is 1.83%. On to `CCC(C)(C)NC(=O)CN(C(=O)C(=O)Nc1ccc2c(c1)OCCO2)C1CC1`, for which the Potency was 1.16 µM (active) and the cell number change is -1.67%.

Regarding `Cc1ccccc1NS(=O)(=O)c1ccc(C(=O)N2CCN(S(=O)(=O)c3ccccc3)CC2)cc1`, the Potency is 3.26 µM (active) and the cell number change was -28%. For `CC(CCc1ccccc1)NC(=O)C1CCN(S(=O)(=O)c2cnc[nH]2)CC1` (configuration not stated), the “lipid storage change, negative = inhibition” value is 16.3% (inactive). `O=C(COc1nsnc1N1CCOCC1)Nc1ccc(Cl)cc1`: the “lipid storage change, negative = inhibition” value was -10.2% (inactive) and the cell number change was found to be -7.64%. In the same order, the values of `Cc1cccc(C)c1OCC(O)CNC(C)(C)C` (configuration not stated) are -0.106% (inactive) and 8.88%.

Consider `COc1ccc(Cl)cc1NC(=O)C(C)OC(=O)C1=NNC(=O)CC1` (configuration not stated), for which the “lipid storage change, negative = inhibition” value is 13.5% (inactive) and the cell number change was found to be -0.986%. Take `CC(=O)C1=C(O)C(=O)N(c2ccc(S(N)(=O)=O)cc2)C1c1cccc([N+](=O)[O-])c1` (configuration not stated): the “lipid storage change, negative = inhibition” value was -11.7% (inactive) and the cell number change was 5.32%.

Take `O=C(OCc1nc(-c2ccccc2Cl)no1)c1ccco1`: the “lipid storage change, negative = inhibition” value is 27% (inactive) and the cell number change came out at 1%.

In the case of `Cc1ccc(S(=O)(=O)CC2CSc3nc(N)cc(=O)n32)cc1` (configuration not stated), the “lipid storage change, negative = inhibition” value was -8.79% (inactive) and the cell number change was found to be 2.18%. For the molecule `COc1ccccc1N(CC(=O)NCC1CCCO1)C(=O)CNS(=O)(=O)c1ccccc1` (configuration not stated), the “lipid storage change, negative = inhibition” value is 6.59% (inactive). `COC(=O)c1ccc(COc2ccccc2OC)o1`: the outcome was inactive and the cell number change turned out to be -9.22%. Regarding `Cc1cc(Cn2nc(-c3ccccc3)cc2C(=O)NCC2CC2)on1`, the “lipid storage change, negative = inhibition” value is -21.7% (inactive) and the cell number change came to -12.8%.

In the case of `COc1cccc(NC(=O)COC(=O)CCS(=O)(=O)c2ccc(C)cc2)c1`, the “lipid storage change, negative = inhibition” value is 9.39% (inactive). Take `CC(=O)Nc1nc(=O)c2ccccc2s1`: the “lipid storage change, negative = inhibition” value was 14.6% (inactive) and the cell number change is -8.23%. In the case of `Cc1ccc(OCCCCNC2CCCCC2)c(C)c1`, the molecule was called inactive. Turning to `O=C(CSc1nnc(-c2ccc(F)cc2)o1)NC1CCCCC1`, the “lipid storage change, negative = inhibition” value was 15.9% (inactive) and the cell number change is 12%. In the case of `CCOc1ccc(-c2ccc(NS(=O)(=O)c3cc([N+](=O)[O-])c(C)c([N+](=O)[O-])c3)cc2)nn1`, the Potency is 23.1 µM (active) and the cell number change is -5.38%. In the case of `Cc1ccsc1-c1nc(CN2CCCC2c2ccc(F)cc2)c(C)o1` (configuration not stated), the “lipid storage change, negative = inhibition” value was 8.98% (inactive) and the cell number change was 4.95%. As to `C/C=C(\CS(=O)(=O)c1ccccc1)S(=O)(=O)c1ccccc1`, the Potency was 5.17 µM (active) and the cell number change came out at -14.9%. Take `C=CCn1c(SCc2ccc(C(=O)NCCO)cc2)nc2sc(C)c(C)c2c1=O`: the “lipid storage change, negative = inhibition” value was 3.04% (inactive) and the cell number change stood at 22.5%. As for `COc1ccc(NC(=O)CN(C)C(=O)/C=C/c2ccc(OCc3ccccc3)cc2)cc1`, the Potency is 0.731 µM (active) and the cell number change was -11.8%. Turning to `COc1ccccc1C(=O)Nc1nnc(SCC(=O)NCc2ccco2)s1`, the Potency is 20.6 µM (active) and the cell number change stood at -7.8%.

Consider `CCOC(=O)c1cc(C)n(-n2cnnc2)c1C`, for which the Potency was 10.3 µM (active) and the cell number change is 1.94%.

For `COC(=O)c1ccccc1CSc1nsc(/C=C/N(C)C)c1C#N`, the “lipid storage change, negative = inhibition” value is 9.5% (inactive) and the cell number change came out at 7.59%.

As for `COc1cc(/C=C/C(=O)NC(C)(C)C)ccc1OCc1ccccc1`, the Potency is 29.1 µM (active) and the cell number change is -27.6%. With `CCOC(=O)c1sc(NC(=O)CCc2ccccc2)nc1C`, the molecule was classed as inactive and the cell number change is 3.17%. As to `COc1ccc(C(=O)Nc2ccc(S(=O)(=O)N3CCCC3)cc2)c(OC)c1`, the outcome was inactive and the cell number change was 7.48%. Regarding `CCCc1cc2c(=O)c(-c3ccccn3)c(C)oc2cc1O`, the “lipid storage change, negative = inhibition” value was 11.3% (inactive) and the cell number change was found to be -9.21%.

Consider `COc1ccccc1CN1CC(C(=O)N(CCO)Cc2cccs2)CCC1=O` (configuration not stated), for which the “lipid storage change, negative = inhibition” value was 8.22% (inactive) and the cell number change is 1.74%. For `COc1cccc(CN2CCNC(=O)C2CC(=O)NCc2cn3cccc(C)c3n2)c1OC` (configuration not stated), the molecule was classed as inactive and the cell number change was -8.41%. In the case of `O=C(O)CCc1ccc(-c2cccs2)n1NC(=O)c1ccc(O)cc1`, the “lipid storage change, negative = inhibition” value was 10.7% (inactive) and the cell number change was 6.61%. Turning to `CCN(C(=O)c1ccccc1Cl)c1ccccc1`, the Potency is 23.1 µM (active).
